DT40 TDP1 CPT: growth inhibition of DT40 Tdp1-/-;hTDP1 cells with camptothecin (screen for TDP1 inhibitors). hit rate 12% among 420,000. Potency, µM (top dose mostly 46.2 µM), most hits filed as inhibitors. AID 686979. chicken DT40 Tdp1-/-;hTDP1 cells + 20 nM CPT, ATP luminescence, 48 h; also: nearly all actives have a fitted effect of over 55% in size
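Chicken DT40 Tdp1-/- cells stably complemented with human TDP1 were seeded at 400 cells/well in medium containing 20 nM camptothecin, exposed to pin-transferred compounds, and grown at 37 °C for at least 48 hr. Viability was read as ATP luminescence.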
IL1B secr inh: inflammasome signaling inhibition, IL-1 beta readout | THP-1 LPS/ATP IL-1B secretion, AlphaLISA, 16 h; hits give low values | activity change, % at 57.5 µM | hit rate 4.7% among 360,000; in the data active = activity change below about -50%; inconclusive = mostly about -30% to -49%
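THP-1 cells pretreated 1 hr with compounds (up to 57.5 uM final), then stimulated with LPS (250 ng/mL final) plus ATP (1.25 mM final); secreted IL-1B measured by AlphaLISA after 16 hr, decreased signal indicating inhibition.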
HT1080 IDH1KD tx: toxicity to HT-1080 IDH1 knockdown cells (counter line); HT-1080 IDH1 knockdown viability, ATP luminescence, 48 h; Potency, µM (series often up to 46.1 µM), usual class: cytotoxic; hit rate 2% among 360,000
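In this qHTS, HT-1080 cells depleted of IDH1 are exposed for 48 h at 37 °C to compound titrations. Toxicity is scored from CellTiter-Glo luminescence, with DMSO as full viability and medium alone as none.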
TDP1 cell noCPT: qHTS for Inhibitors of human tyrosyl-DNA phosphodiesterase 1 (TDP1): qHTS in cells in absence of CPT | Potency, µM (titrated, usually from 46.2 µM), usual class: inhibitors | DT40 Tdp1-/- hTDP1 cells, no CPT, ATP luminescence, 48 h | hit rate 15% among 420,000; also: nearly all actives have a fitted effect of over 55% in size
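DT40 Tdp1-/-;hTDP1 cells, no CPT (DMSO vehicle only), 400 cells/well; compounds pin-transferred; ≥48 hr, 37 °C; CellTiter-Glo 30 min RT dark, luminescence read.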
HT1080NT lethal: kills 2HG-producing HT-1080-NT fibrosarcoma cells; HT-1080-NT fibrosarcoma viability, CellTiter-Glo ATP luminescence, 48 h; Potency, µM (top dose mostly 46.1 µM), most hits filed as cytotoxic; hit rate 1.6% among 360,000;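 also: NT is the 2HG producing partner of a matched IDH1 knockdown line; nearly all actives have a fitted effect of over 55% in size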
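Compounds were tested in concentration-response format on HT-1080-NT cells for 48 hours at 37 degrees C. Cell viability came from CellTiter-Glo luminescence; curves were classified by r2, response magnitude and activity.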
ALOX12 inh: blocks human arachidonate 12S-lipoxygenase. P18054. purified 12hLO, xylenol orange hydroperoxide absorbance. Potency, µM (series often up to 108 µM), usual class: inhibitors. hit rate 1.1% among 580,000
Target sequence (P18054 whole entry, looked up): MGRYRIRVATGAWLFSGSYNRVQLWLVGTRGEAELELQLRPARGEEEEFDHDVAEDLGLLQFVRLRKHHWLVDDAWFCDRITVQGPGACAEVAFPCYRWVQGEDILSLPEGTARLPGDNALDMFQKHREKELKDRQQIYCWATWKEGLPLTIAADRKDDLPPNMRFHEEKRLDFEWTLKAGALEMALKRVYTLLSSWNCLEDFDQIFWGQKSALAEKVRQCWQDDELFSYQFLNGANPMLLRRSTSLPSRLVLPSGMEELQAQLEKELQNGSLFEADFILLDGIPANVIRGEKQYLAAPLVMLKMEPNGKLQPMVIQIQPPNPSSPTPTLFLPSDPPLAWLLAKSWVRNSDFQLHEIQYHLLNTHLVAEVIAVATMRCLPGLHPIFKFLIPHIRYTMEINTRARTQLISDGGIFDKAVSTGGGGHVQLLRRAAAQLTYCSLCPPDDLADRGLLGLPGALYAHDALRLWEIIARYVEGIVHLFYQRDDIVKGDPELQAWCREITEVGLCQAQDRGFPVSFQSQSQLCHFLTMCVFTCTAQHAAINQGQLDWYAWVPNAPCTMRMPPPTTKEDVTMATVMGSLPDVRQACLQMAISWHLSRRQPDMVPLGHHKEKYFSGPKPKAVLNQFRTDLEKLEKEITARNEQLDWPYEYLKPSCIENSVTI
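Purified human 12hLO (150 nM final) in 25 mM Hepes, 0.01% Triton X-100, pH 7.0 was preincubated 15 min at room temperature with compound. Then 40 uM arachidonic acid was added, 30 min. Hydroperoxide was read by Fe-XO absorbance ratio 573/405 nm.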
Numbers stand for hits; i = inactive; ? = inconclusive; nt = no result given; [ ] = another dose, or the depositor's remark. The entries come from a sample that favours hits as a whole. Unless noted, calls follow the shape of the dose curve; as a rule, active = well fitted curve in the direction sought with a large enough effect; inconclusive = small, poorly fitted or top-dose-only effect, or another doubt; inactive = no such curve, though single readings can be large; an effect the other way counts as inactive or inconclusive.

SMILES	DT40 TDP1 CPT	IL1B secr inh	HT1080 IDH1KD tx	TDP1 cell noCPT	HT1080NT lethal	ALOX12 inh
CCOCCn1c(SCc2ccc(Cl)cc2)nc2c1c(=O)[nH]c(=O)n2C	nt	nt	nt	nt	nt	i
CN(C)S(=O)(=O)c1ccc(C(=O)Nc2nnc(SCc3ccccc3)s2)cc1	i	i	i	i	i	i
CCN(CC)c1ncnc2c1ncn2[C@H]1CN(Cc2ccc(OC)cc2)C[C@@H](CO)O1	?	i	i	?	i	i
NC(=O)c1c(NC(=O)Cc2ccccc2)sc2c1CCN(Cc1ccccc1)C2	12µM	i	i	13µM	i	i
COc1ccc(OC)c(NC(=O)COC(=O)c2n[nH]c3ccccc23)c1	21µM	i	i	16µM	i[9.24 µM]	i
O=C(Nc1cc(S(=O)(=O)N2CCOCC2)ccc1Cl)c1cc2ccccc2o1	?	-75	i	?	i	i
COc1ccccc1/C=C\C(=O)O	i	nt	nt	i	nt	nt
CN(C)S(=O)(=O)c1cccc(-c2nn(-c3ccccc3)cc2/C=C(\C#N)c2nc3ccccc3[nH]2)c1	5.2µM	i	i	5.8µM	i	i
O=C(O)COc1ccc(/C=C2/SC(=S)N(Cc3ccccc3)C2=O)cc1	i	i	i	i	i	i
O=C(CSc1nc2ccccc2o1)NC(=O)NC1CCCCC1	nt	nt	nt	nt	nt	i
Cc1c(C)n(CC(O)CN(CCO)CCO)c2ccccc12 (configuration not stated)	i	i	i	i	i	?
COc1ccc(/C=C/C(=O)NCC(=O)N=Nc2c(O)[nH]c3ccc([N+](=O)[O-])cc23)cc1	i	i	i	i	i	i
Cc1ccc(-c2cc(C(=O)N3CCC(c4nc(CCOCC5CC5)no4)C3)[nH]n2)cc1 (configuration not stated)	nt	nt	nt	nt	nt	i
CC1=C(/C=C/C(C)=C/C=C/C(C)=C\CO)C(C)(C)CCC1	18.4µM	nt	nt	?	nt	i
CCN1C/C(=C/c2ccc(N3CCOCC3)cc2)C(=O)/C(=C/c2ccc(N3CCOCC3)cc2)C1	?	-103	21µM	?	?	i
CCOC(=O)c1cc(-c2ccc(/C=C3/C(=O)N(c4ccc(C(=O)O)cc4)N=C3C)o2)ccc1Cl	?	i	i	15µM	?	i
O=C1Nc2c(Br)cccc2C1=O	8.2µM	i	i	12µM	i	?
CCO[C@H]1CN(C(=O)CCc2ccc(S(=O)(=O)NC)cc2)C[C@@H]1O	nt	nt	nt	nt	nt	i
Cc1ccc(NC(=O)CN2CCCC2c2cccn2C)cc1C (configuration not stated)	i	i	i	?	i	i
COC(=O)C1=C(C)N(Cc2ccccc2)C(=NCCc2cccnc2)N[C@H]1c1ccc(Br)cc1	3.7µM	i	?	4.6µM	?	nt
N#CCOc1ccc2[nH]cc(C(C(=O)O)N3CCN(Cc4cccc(Cl)c4)CC3)c2c1 (configuration not stated)	nt	nt	nt	nt	nt	i
CN(C)S(=O)(=O)c1cccc(-c2nn(-c3ccccc3)cc2/C=C2\SC(=S)NC2=O)c1	?	i	10µM	?	?	?
Cn1nc(CC(=O)N(Cc2ccc(F)cc2)C2CC2)c2ccccc2c1=O	nt	nt	nt	nt	nt	i
COCCn1c(C)cc(C(=O)Cn2nc(C)c(C)c(C#N)c2=O)c1C	nt	nt	nt	nt	nt	i
COc1ccccc1-c1nnc(SCC(=O)N(C2CCCCC2)C2CCCCC2)n1N	nt	nt	nt	nt	nt	i
SMILES	DT40 TDP1 CPT	IL1B secr inh	HT1080 IDH1KD tx	TDP1 cell noCPT	HT1080NT lethal	ALOX12 inh
Cc1cc(N2CCC(N(C)C3CCCC3)CC2)nc2cc(O)ccc12	?	i	i	18.4µM	i	?
CCc1c(C)sc2c1CCN(Cc1ccccc1)C2c1ccccc1 (configuration not stated)	7.3µM	nt	nt	2.9µM	nt	i
COc1ccccc1N1CCN(C(=O)c2cc(S(=O)(=O)N3CCC(C)CC3)cn2C)CC1	20.6µM	nt	nt	?	nt	i
COCC(=O)NC[C@H]1O[C@H](Cc2cc(-c3ccccn3)on2)CC[C@@H]1O	nt	nt	nt	nt	nt	i
N/C(=N/OC(=O)c1cccc([N+](=O)[O-])c1)c1cccc([N+](=O)[O-])c1	i	i	i	i	i	i
CCc1cc(Br)ccc1NC(=S)NCCc1ccccc1	?	?	i	20.6µM	i	?
Cc1ccc(S(=O)(=O)CC(=O)Nc2nnc(C(C)(C)C)s2)cc1	i	i	i	i	i	?
CN1C(=O)C(CC(=O)NCCc2c[nH]c3ccccc23)=C2CCCCC21 (configuration not stated)	nt	nt	nt	nt	nt	i
COc1ccccc1C1C2C(=O)N(c3ccccc3)C(=O)C2ON1c1ccccc1 (configuration not stated)	i	i	i	i	i	i
CN1C/C(=C\c2ccc(N3CCOCC3)cc2)C(=O)/C(=C/c2ccc(N3CCOCC3)cc2)C1	?	-103	?	21µM	?	i
CN(C)c1ccc(/C=C/c2ccnc3ccccc23)cc1N	2.8µM	nt	nt	2.5µM	nt	nt
Cc1ccc(OCC(=O)Nc2ccc(O)c(-c3nc4cc(C)c(C)cc4o3)c2)cc1	?	nt	nt	1.6µM	nt	nt
CC(C)NC(=O)CC1=C2CCCCC2N(C)C1=O (configuration not stated)	nt	nt	nt	nt	nt	i
O=C(Nc1ccc(O)cc1)c1ccccc1OCc1ccccc1	?	-71	i	?	i	?
COCCO[C@H]1C(=O)N(C2CCN(C(=O)Nc3ccccc3)CC2)[C@H]1c1ccncc1	nt	nt	nt	nt	nt	i
O=C(NCC1CC1)[C@]1(C(F)(F)F)C[C@H](CCC2CCCCC2)CCCO1	?	i	i	23µM	i	?
O=C1CCCN2N=C(SCC(=O)Nc3cccc(C(F)(F)F)c3)SC2=N1	4.6µM	i	?	5.2µM	i	i
CN1CCc2c(sc(NC(=O)CSc3ccccc3)c2-c2nc3ccccc3s2)C1	?	nt	nt	21µM	nt	i
c1ccc2c(C(c3nnnn3-c3ccc4c(c3)OCCO4)N3CCCCC3)ccnc2c1 (configuration not stated)	?	?	i	?	i	i
COc1ccc(NC(=O)Cn2c(-c3ccc(F)cc3)nc(C)cc2=O)cc1	nt	nt	nt	nt	nt	i
c1ccc(-n2ncc3c(NCC4CCCO4)ncnc32)cc1 (configuration not stated)	?	i	i	?	i	i
COc1cccc(NC(=O)CCC2CCN(C(=O)c3sccc3C)CC2)c1	21µM	i	i	21µM	i	i
CN(CC(=O)Nc1ccccc1)CC(=O)Nc1ccccc1Cl	i	i	i	i	i	i
COc1ccc(CNC(=O)CCCCCn2c(=O)[nH]c3ccccc3c2=O)cc1	i	nt	nt	i	nt	i

Source: PubChem (National Center for Advancing Translational Sciences (NCATS))
